Experimental data taken from ChEMBL document CHEMBL3433997, “St. Jude Leishmania screening dataset” (2016).

Columns and labels:
Assay type in all cases: functional
[1] = biological target: Solute carrier family 2, facilitated glucose transporter member 1 (Homo sapiens) (UniProt P11166); assay: ST_JUDE_LEISH: Cytotoxicity at 2uM final concentration against transgenic Leishmania Mexicana promastigotes LmGLUT1 that are glucose transport deficient and complemented with the human glucose transporter GLUT1. Activity is measured by DNA content using SYBR green in vitro
Sequence of Solute carrier family 2, facilitated glucose transporter member 1 (Homo sapiens) (P11166 whole entry): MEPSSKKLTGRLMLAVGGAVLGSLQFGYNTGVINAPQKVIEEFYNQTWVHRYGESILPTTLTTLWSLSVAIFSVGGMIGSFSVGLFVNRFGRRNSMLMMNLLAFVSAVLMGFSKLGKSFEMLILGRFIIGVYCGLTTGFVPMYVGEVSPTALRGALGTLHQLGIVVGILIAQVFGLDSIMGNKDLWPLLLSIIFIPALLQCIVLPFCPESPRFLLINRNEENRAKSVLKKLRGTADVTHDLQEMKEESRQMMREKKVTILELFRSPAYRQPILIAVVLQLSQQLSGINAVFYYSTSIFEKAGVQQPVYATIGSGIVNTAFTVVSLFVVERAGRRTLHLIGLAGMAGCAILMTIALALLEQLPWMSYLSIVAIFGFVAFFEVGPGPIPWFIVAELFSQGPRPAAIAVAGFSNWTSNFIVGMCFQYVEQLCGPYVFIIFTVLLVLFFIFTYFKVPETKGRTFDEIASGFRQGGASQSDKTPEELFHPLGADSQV

[2] = biological target: Hexose transporter 1 (Plasmodium falciparum) (UniProt O97467); assay: ST_JUDE_LEISH: Cytotoxicity at 2uM final concentration against transgenic Leishmania Mexicana promastigotes LmPfHT that are glucose transport deficient and complemented with the Plasmodium falciparum hexose transporter. Activity is measured by DNA content using SYBR green in vitro
[3] = biological target: Glucose transporter (Leishmania mexicana) (UniProt O61059); assay: ST_JUDE_LEISH: Cytotoxicity at 2uM final concentration against transgenic Leishmania Mexicana promastigotes LmGT2 that are glucose transport deficient and complemented with the L. Mexicana glucose transporter 2. Activity is measured by DNA content using SYBR green in vitro

## CCCCCNc1nc2nc(N)nc(N)c2nc1-c1ccccc1
[1]
  inhibition: 7.52%
[2]
  inhibition: 9.23%
[3]
  inhibition: 0.23%

## Cc1cc(-c2cc(-c3ccc(OCCN(C)C)cc3)[nH]c2-c2ccc3c(c2)CCC3=NO)ccn1
[1]
  inhibition: 4.92%
[2]
  inhibition: 3.52%
[3]
  inhibition: 2.39%

## NC1=NC(CCc2ccccc2)N(c2ccccc2)C(N)=N1 (centres undefined)
[1]
  inhibition: 10.1%
[2]
  inhibition: 9.38%
[3]
  inhibition: 9.31%

## CCN(CCCN1CCCCC1)c1cc(C)nc(Nc2cc(Cl)ccc2C)n1
[1]
  inhibition: 1.18%
[2]
  inhibition: 1.77%
[3]
  inhibition: 1.67%

## Cc1cc(CN2CCCN(c3ccc4c(c3)CCN(Cc3ccc(-c5ncc[nH]5)cc3)CC4)CC2)n(C)n1
[1]
  inhibition: -0.3%
[2]
  inhibition: -1.47%
[3]
  inhibition: -3.2%

## CC1(C)NC(N)=NC(=N)N1OCCSc1ccc(Cl)c(Cl)c1
[1]
  inhibition: 5.92%
[2]
  inhibition: 7.48%
[3]
  inhibition: 9.66%

## COc1ccc(Nc2nc(NCc3cccnc3)cc(-c3ccc(OC)cc3)n2)cc1
[1]
  inhibition: -0.44%
[2]
  inhibition: 0.66%
[3]
  inhibition: -0.82%

## O=C(Cn1c(CCc2cccc(F)c2F)cc(=O)c2ccccc21)N(Cc1ccc(-c2ccc(C(F)(F)F)cc2)cc1)C1CCN(CCO)CC1
[1]
  inhibition: 4.1%
[2]
  inhibition: 3.74%
[3]
  inhibition: 4.47%

## COc1cc(C(=O)N2CCN(C(C)C)CC2)ccc1CN(C)CCCCN1CCN(c2cccc(Cl)c2Cl)CC1
[1]
  inhibition: 1.77%
[2]
  inhibition: 1.73%
[3]
  inhibition: 0.12%

## COCc1nc(-c2ccccc2)nc(N2CCN(C(=O)NC(C)C)CC2)c1Cc1ccccc1F
[1]
  inhibition: 8.3%
[2]
  inhibition: 6.85%
[3]
  inhibition: 6.8%

## CCCCCCn1ccc2c3c(N)nc(N)nc3ccc21
[1]
  inhibition: 104%
[2]
  inhibition: 101%
[3]
  inhibition: 102%

## COc1ccc(CNCc2ccccc2)cc1-c1ccc(S(=O)(=O)NCCN2CCCC2)c(C)c1
[1]
  inhibition: 3.15%
[2]
  inhibition: -0.54%
[3]
  inhibition: 2.34%

## O=S(=O)(NCCN1CCCC1)c1ccc(-c2ccccc2CNC2Cc3ccccc3C2)cc1
[1]
  inhibition: 66.1%
[2]
  inhibition: 67.7%
[3]
  inhibition: 50.5%

## Cc1nc(C)c(-c2ccc(Oc3ccc(Cl)cc3)cc2)c(O)c1I
[1]
  inhibition: 2.9%
[2]
  inhibition: 0.57%
[3]
  inhibition: 0.03%

## Cc1ccc(C)c(S(=O)(=O)Nc2ccc(Br)cc2C(=O)Nc2cccc(C(F)(F)F)c2)c1
[1]
  inhibition: 0.14%
[2]
  inhibition: 0.63%
[3]
  inhibition: -1.9%

## CC(C)C[C@H](NC(=O)c1ccc(OCCN2CCOCC2)cc1)C(=O)N[C@H](/C=N/N1CCNC1=O)CCc1ccccc1
[1]
  inhibition: 6.57%
[2]
  inhibition: 6.05%
[3]
  inhibition: 4.07%

## CC1CN(c2cnn(Cc3ccc(NC(=O)Nc4cccc(C(F)(F)F)c4)cc3)c(=O)c2Cl)CC(C)N1 (centres undefined)
[1]
  inhibition: 3.97%
[2]
  inhibition: 3.35%
[3]
  inhibition: -1.12%

## c1cc(Nc2nc(-c3ccc(-c4csc(Nc5ccncc5)n4)cc3)cs2)ccn1
[1]
  inhibition: -1.93%
[2]
  inhibition: -1.56%
[3]
  inhibition: -1.05%

## O=C(NCCc1cccc(F)c1)c1cc(Br)cc(N2CCN(c3ccncc3)CC2)c1
[1]
  inhibition: 6.76%
[2]
  inhibition: 5.57%
[3]
  inhibition: 3.44%

## O=c1cc(NCCCNC2CCOc3c(I)cc(Cl)cc32)[nH]c2ccccc12 (centres undefined)
[1]
  inhibition: 2.44%
[2]
  inhibition: 4.6%
[3]
  inhibition: 1.03%

## Cc1ccc(O)cc1Nc1ccnc2cc(-c3cccc(CNCCS(C)(=O)=O)c3)ccc12
[1]
  inhibition: 1.09%
[2]
  inhibition: 0.12%
[3]
  inhibition: -3.77%

## O=C(Nc1ccc(Cl)cc1)Nc1ccc2c(c1)N1CCN=C1S2
[1]
  inhibition: -0.81%
[2]
  inhibition: -1.2%
[3]
  inhibition: 5.02%

## O=C(Nc1ccc(Cn2ncc(N3CCCNCC3)c(Cl)c2=O)cc1)Nc1cccc(SC(F)(F)F)c1
[1]
  inhibition: 0.84%
[2]
  inhibition: 1.25%
[3]
  inhibition: 0.05%
